High-throughput results deposited in PubChem by several laboratories.
CYP2C9 inhib: human CYP2C9 inhibition. P11712. 96,000 compounds, 20% hits. AID 777. inhibition, % at 5 µM. CYP2C9 Supersomes, luciferin-H conversion, luminescence;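 active = blocking of liver enzyme CYP2C9 beyond about 50% at 5 µM, limit read from the data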
Target sequence (P11712 whole entry, looked up): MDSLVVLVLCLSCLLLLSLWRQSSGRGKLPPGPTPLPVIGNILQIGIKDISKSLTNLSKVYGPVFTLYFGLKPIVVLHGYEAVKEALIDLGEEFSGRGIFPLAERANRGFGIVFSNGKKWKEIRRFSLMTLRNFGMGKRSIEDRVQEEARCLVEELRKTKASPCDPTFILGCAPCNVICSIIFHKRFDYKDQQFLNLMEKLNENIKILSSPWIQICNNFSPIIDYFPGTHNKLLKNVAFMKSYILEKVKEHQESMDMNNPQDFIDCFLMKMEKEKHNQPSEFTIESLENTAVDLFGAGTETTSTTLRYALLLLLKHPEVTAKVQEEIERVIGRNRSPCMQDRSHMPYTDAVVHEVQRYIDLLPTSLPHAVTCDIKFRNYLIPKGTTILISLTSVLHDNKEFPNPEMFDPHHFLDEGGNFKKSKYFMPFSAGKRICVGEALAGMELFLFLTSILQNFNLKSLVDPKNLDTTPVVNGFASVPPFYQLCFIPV
CYP2C19 inhib: inhibitors of human CYP2C19; CYP2C19 Supersomes, luciferin-H EGE luminescence, 30 min; 96,000 compounds, 21% hits; inhibition, % at 5 µM; AID 778; P33261;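 active = CYP2C19 inhibition above a set limit at 5 µM in the primary screen, cut at about 50% in these data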
CYP2C9 act: increases human cytochrome P450 2C9 activity; P11712; 96,000 compounds, 1.4% hits; recombinant CYP2C9, luciferin-H conversion, luminescence; hits give high values; factor 1 = untreated enzyme, 0 = blocked; activation factor at 5 µM;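 active = activation factor of 2 or more for CYP2C9 at a 5 µM dose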
CYP2C19 activ: cytochrome P450 2C19 (human) activation; P33261; recombinant CYP2C19, luciferin-H EGE luminescence; hits give high values; 0 = fully inhibited enzyme, 1 = untreated enzyme; activation factor at 5 µM; 96,000 tested, under 10 active;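 active = activation factor of at least 2 at 5 µM in the primary screen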
Measles CPE: protection of cells from measles virus | Measles virus-infected cells, CPE protection, absorbance | protection (pct of control), % at 4 µM | 140,000 compounds, 1.5% hits | AID 841; in the data active = protection mostly above about 24%, no sharp cut-off; inactive = mostly below about 26%
A number is an active result; n = inactive; x = not tested or not shown. In the library only some 22% were active in any assay of this set; here they are far more common.

SMILES	CYP2C9 inhib	CYP2C19 inhib	CYP2C9 act	CYP2C19 activ	Measles CPE
O=C1NC(=O)/C(=C/c2ccccc2Oc2ccc(Cl)cc2)S1	72	n	n	n	n
COc1ccc(C(=O)COC(=O)C(C(C)C)N2C(=O)C3C4C=CC(C4)C3C2=O)cc1 (stereo not drawn)	n	n	n	n	n
FC(F)(F)c1ccc(N2CCN(c3ncnc4c3nnn4Cc3ccccc3)CC2)nc1	n	n	n	n	n
COc1ccc(CNC(=O)CN(C(=O)CCC(=O)Nc2ccccn2)c2ccccc2OC)cc1	64	n	n	n	n
CCCCN1C(=O)C(O)(CC(=O)c2c(C)n[nH]c2C)c2cc(Br)ccc21 (stereo not drawn)	n	81	n	n	73
C=CCn1c(O)c(N=NC(=O)CNC(=O)/C=C/c2ccco2)c2ccccc21	70.6	n	n	n	n
CC(C)(C)C(=O)Nc1ccccc1C(=O)Nc1cc(Cl)ccc1Cl	61	n	n	n	n
Cc1nc(NC(=O)c2ccccc2)sc1-c1csc(Nc2ccc(Cl)cc2Cl)n1	n	65	n	n	n
O=C(NC1CCCC1)c1ccc(S(=O)(=O)N2CCCC2)cc1	n	n	n	n	n
COc1cccc(CN(CC2CCCO2)S(=O)(=O)c2ccc(S(=O)(=O)N(C)C)cc2)c1 (stereo not drawn)	n	n	n	n	n
CCOC(=O)c1c(C)oc2ccc(OCC(=O)C(C)(C)C)cc12	72	65	n	n	n
CC(=O)c1c(C)oc2ccc(NS(=O)(=O)c3ccc(O)c(C(=O)O)c3)cc12	89	52	n	n	n
O=C(NCc1ccccc1)c1ccc(=O)[nH]n1	n	n	n	n	n
CCC(Sc1nc2ccsc2c(=O)n1-c1ccc(Cl)c(C)c1)C(=O)NCc1ccco1 (stereo not drawn)	x	x	x	x	n
CN(C)CCCNc1cc(Cl)c(S(=O)(=O)N2CCCCC2)cc1C(=O)O	n	n	n	n	n
COc1cccc(NC(=O)c2cccnc2)c1	n	n	n	n	n
O=C(Nc1cccc(S(=O)(=O)N2CCOCC2)c1)c1ccco1	n	75	n	n	n
O=C(Nc1ccc(Cl)c(Cl)c1)Nc1nc(-c2ccccc2)cs1	x	x	x	x	n
CS(=O)(=O)Nc1ccccc1C(=O)NCc1ccco1	n	n	n	n	n
Cn1ncc(C#N)c1NC(=O)C1CC(c2c(F)cccc2Cl)=NO1 (stereo not drawn)	71.7	76.8	n	n	n
CS(=O)(=O)N1CCN(C(=O)C2c3ccccc3Oc3ccccc32)CC1	50	97	n	n	67
COC(=O)C1=C(C(=O)OC)SC2(S1)C(C(=O)OC)=C(C(=O)OC)SC1=C2c2cc(C)ccc2NC1(C)C	87	82	n	n	n
CCNc1nc(N)nc(Oc2ccc(OCCOc3ccc(Cl)cc3Cl)nn2)n1	80	94	n	n	n
O=C(Nc1cccc(Cl)c1)O/N=C\c1ccncc1	89.9	88.6	n	n	n
CCn1cc(CNC(=O)/C=C/c2ccc([N+](=O)[O-])cc2)c(C)n1	n	n	n	n	n
SMILES	CYP2C9 inhib	CYP2C19 inhib	CYP2C9 act	CYP2C19 activ	Measles CPE
O=C(CN1CCN(S(=O)(=O)c2ccc(F)cc2)CC1)Nc1ccc2c(c1)OCO2	n	n	n	n	n
COc1ccc(CN2C(=O)[C@@H]3C(c4ccccc4Cl)=NO[C@@H]3C2=O)cc1	70	87	n	n	n
Nc1c(C(=O)OCC2CCCO2)c2nc3ccccc3nc2n1C1CCCCC1 (stereo not drawn)	n	n	n	n	n
O=S(=O)(Nc1ccc(S(=O)(=O)Nc2ccccc2)cc1)c1ccccc1	89	n	n	n	n
CCCOC(=O)c1ccc(NC(=O)CCOc2ccccc2)cc1	68	n	n	n	n
CNC(=O)c1ccccc1-c1ccccc1	n	n	n	n	n
COc1ccc(C)cc1NS(=O)(=O)c1ccc(Br)s1	n	98	n	n	n
O=C(COC(=O)c1ccccc1Nc1cccc(C(F)(F)F)c1)NCc1ccco1	57.6	n	n	n	n
Cc1cccc(N2CCN(C(=O)C3CCN(S(=O)(=O)c4cccc5nsnc45)CC3)CC2C)c1 (stereo not drawn)	n	n	n	n	n
Cc1nc(SCC(=O)c2cc3ccccc3oc2=O)c(C#N)c(C)c1C(=O)Nc1ccccc1	51	n	n	n	n
COc1ccc2c(C)cc(N3CCN(c4ccc(F)cc4)CC3)nc2c1	n	83.0	2.3	n	n
CCOC(=O)c1cnn(-c2nc(C)nc3sc4c(c23)CCC4)c1N	n	n	n	n	x
COc1cc(NC(=O)c2cccs2)c(C(=O)OCC(=O)NCc2ccccc2)cc1OC	n	n	n	n	n
O=C(Nc1ccc(Cl)cc1)N(Cc1nc2ccccc2c(=O)[nH]1)Cc1cccs1	x	x	x	x	n
CCN1CCCC1CNC(=O)Cn1cccc1C(=O)c1ccccc1 (stereo not drawn)	n	n	n	n	n
